Laboratory results: the supplement of paper PMC11732987, “Enantioselective OTUD7B fragment discovery through chemoproteomics screening and high-throughput optimisation” (Communications Chemistry, 2025)

Assays:
Test in all cases: log2 ratio of Biotin-Ahx-Ub-VS probe labelling (fragment/DMSO); higher = less target engagement (more negative = stronger competition), active = hit call of the paper (q ≤ 0.05, log2 ratio ≤ -1)
Details in all cases: compound concentration: 200 uM; treatment time: 3 h
ALG13 = target: T1, ALG13 (UniProt Q9NP73)
T1 sequence (whole entry): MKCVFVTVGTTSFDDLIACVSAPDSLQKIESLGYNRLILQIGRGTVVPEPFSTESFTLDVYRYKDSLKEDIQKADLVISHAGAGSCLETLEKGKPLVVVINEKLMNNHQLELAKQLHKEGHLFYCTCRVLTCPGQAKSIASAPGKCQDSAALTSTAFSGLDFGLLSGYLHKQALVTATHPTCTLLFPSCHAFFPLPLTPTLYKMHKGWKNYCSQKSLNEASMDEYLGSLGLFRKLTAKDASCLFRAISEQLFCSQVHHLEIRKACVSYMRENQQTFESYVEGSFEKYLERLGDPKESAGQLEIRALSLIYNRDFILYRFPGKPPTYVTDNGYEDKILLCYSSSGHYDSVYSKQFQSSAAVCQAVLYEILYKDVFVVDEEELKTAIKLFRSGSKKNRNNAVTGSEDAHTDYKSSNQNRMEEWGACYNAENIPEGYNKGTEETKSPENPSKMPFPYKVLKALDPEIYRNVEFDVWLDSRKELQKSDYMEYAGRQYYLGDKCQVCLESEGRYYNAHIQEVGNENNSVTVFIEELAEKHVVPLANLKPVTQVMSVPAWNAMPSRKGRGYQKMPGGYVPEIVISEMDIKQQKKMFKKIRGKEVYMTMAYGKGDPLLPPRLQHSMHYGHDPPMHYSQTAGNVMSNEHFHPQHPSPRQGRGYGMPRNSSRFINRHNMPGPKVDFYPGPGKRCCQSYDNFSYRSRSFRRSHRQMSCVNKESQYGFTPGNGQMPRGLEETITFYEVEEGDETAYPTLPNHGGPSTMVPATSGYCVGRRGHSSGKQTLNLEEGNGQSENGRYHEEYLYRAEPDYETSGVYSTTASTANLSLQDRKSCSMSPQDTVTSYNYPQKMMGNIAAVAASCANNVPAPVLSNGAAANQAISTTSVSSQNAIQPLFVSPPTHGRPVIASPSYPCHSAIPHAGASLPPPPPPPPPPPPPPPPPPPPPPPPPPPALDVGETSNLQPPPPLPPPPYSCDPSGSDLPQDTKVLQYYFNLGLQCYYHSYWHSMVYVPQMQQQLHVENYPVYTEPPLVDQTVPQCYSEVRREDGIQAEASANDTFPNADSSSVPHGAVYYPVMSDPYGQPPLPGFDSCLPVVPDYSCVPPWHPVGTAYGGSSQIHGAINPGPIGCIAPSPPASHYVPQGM
Outline: (§1)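 Using Biotin-Ahx-Ub-VS at 0.5 µM final for 1 h, DUBs were labelled in HEK293T lysate (495 µg per sample) that had first been treated in triplicate with fragment at 200 µM or vehicle for 3 h. NeutrAvidin enrichment, LysC and trypsin digestion and diaPASEF LC-MS/MS followed. Spectronaut label-free quantities were global-median-normalised. Values are average log2 fragment/vehicle ratios by unpaired t-test, using proteins with ≥2 unique peptides.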

ATXN3 = ATXN3 (UniProt P54252)
Outline: as §1

BAP1 = target: T2, BAP1 (UniProt Q92560)
T2 sequence (whole entry): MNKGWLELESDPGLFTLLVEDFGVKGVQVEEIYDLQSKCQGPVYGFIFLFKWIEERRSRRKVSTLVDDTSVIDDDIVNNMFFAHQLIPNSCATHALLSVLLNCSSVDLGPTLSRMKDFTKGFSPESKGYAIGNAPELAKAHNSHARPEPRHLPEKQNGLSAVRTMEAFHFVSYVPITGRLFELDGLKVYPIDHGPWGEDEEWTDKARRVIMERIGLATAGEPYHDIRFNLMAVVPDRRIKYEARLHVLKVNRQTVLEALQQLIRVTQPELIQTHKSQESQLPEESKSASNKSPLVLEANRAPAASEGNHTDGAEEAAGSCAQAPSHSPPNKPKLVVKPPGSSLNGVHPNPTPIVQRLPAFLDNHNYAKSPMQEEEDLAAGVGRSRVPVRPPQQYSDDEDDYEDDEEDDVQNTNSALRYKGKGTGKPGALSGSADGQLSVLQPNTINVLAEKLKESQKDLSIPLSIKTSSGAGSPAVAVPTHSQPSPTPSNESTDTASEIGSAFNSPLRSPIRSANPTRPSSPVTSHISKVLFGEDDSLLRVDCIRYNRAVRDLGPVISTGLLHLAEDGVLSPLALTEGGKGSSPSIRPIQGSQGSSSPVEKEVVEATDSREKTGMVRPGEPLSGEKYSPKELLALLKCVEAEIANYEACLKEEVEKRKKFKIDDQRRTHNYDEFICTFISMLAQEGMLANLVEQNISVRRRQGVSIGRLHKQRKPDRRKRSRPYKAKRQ
Outline: as §1

EIF3F = EIF3F (UniProt O00303)
Outline: as §1

EIF3H = EIF3H (UniProt O15372)
Outline: as §1

FAM105A = target: T3, FAM105A (UniProt Q9NUU6)
T3 sequence (whole entry): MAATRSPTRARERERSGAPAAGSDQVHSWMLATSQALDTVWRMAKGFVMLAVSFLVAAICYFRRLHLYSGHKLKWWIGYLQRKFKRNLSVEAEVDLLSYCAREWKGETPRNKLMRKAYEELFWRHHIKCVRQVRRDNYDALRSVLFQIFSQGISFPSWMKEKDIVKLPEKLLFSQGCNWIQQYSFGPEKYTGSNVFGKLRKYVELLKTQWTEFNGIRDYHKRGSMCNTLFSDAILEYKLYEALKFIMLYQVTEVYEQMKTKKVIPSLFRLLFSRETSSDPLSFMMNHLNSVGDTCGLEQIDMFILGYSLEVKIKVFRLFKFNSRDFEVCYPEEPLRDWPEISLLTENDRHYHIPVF
Outline: as §1

OTUB1 = OTUB1 (UniProt Q96FW1)
Outline: as §1

OTUD4 = target: T4, OTUD4 (UniProt Q01804)
T4 sequence (whole entry): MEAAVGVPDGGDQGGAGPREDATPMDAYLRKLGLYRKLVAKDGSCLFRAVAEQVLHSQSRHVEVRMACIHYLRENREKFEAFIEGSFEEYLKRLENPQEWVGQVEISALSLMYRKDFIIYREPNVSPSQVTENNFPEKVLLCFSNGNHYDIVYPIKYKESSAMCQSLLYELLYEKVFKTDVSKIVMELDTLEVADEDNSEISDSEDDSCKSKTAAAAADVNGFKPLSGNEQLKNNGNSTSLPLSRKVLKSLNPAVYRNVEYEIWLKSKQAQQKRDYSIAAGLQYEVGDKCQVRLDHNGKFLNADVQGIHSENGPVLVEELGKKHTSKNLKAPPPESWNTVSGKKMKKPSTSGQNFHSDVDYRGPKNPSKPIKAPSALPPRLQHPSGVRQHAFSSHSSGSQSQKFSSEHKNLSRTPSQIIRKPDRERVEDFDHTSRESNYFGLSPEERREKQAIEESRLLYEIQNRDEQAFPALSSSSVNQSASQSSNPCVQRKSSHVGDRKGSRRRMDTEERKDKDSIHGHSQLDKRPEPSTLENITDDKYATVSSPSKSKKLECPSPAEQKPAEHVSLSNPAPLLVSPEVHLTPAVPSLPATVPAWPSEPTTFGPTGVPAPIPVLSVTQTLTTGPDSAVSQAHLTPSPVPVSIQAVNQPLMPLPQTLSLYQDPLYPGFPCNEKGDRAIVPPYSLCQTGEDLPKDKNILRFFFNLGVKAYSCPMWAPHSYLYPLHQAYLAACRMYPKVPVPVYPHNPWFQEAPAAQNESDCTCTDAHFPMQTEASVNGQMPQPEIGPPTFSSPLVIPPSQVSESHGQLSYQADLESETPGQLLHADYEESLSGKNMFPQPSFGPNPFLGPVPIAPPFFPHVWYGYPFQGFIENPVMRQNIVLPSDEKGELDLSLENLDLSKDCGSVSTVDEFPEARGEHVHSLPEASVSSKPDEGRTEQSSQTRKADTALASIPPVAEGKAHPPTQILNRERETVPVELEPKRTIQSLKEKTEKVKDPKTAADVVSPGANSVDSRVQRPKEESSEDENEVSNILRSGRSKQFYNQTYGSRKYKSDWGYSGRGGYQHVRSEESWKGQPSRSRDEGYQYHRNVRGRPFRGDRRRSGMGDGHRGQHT
Outline: as §1

OTUD5 = target: T5, OTUD5 (UniProt Q96G74)
T5 sequence (whole entry): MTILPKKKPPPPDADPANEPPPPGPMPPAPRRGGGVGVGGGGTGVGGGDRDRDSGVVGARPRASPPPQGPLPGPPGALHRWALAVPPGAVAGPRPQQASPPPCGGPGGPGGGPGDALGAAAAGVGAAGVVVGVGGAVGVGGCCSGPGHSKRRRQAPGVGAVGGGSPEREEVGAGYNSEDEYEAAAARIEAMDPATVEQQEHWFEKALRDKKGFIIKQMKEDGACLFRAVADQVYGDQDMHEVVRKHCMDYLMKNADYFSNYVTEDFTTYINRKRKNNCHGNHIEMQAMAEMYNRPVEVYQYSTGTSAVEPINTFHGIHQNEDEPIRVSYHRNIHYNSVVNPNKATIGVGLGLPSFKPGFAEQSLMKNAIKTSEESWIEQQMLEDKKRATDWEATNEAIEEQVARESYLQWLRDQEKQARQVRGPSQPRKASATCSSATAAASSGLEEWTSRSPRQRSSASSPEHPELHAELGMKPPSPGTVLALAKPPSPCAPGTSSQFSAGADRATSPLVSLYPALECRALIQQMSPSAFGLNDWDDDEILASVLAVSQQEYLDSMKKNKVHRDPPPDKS
Outline: as §1

Measured: log2 ratio of Biotin-Ahx-Ub-VS probe labelling

Sequence of OTUB1 (Q96FW1 whole entry): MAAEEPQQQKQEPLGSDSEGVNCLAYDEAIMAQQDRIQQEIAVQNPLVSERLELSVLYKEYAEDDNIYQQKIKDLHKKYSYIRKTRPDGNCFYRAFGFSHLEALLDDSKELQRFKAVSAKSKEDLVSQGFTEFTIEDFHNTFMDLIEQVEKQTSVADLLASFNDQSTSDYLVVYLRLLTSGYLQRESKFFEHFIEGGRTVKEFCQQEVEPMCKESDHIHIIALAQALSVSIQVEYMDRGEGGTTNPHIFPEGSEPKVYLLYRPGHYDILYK
Sequence of EIF3H (O15372 whole entry): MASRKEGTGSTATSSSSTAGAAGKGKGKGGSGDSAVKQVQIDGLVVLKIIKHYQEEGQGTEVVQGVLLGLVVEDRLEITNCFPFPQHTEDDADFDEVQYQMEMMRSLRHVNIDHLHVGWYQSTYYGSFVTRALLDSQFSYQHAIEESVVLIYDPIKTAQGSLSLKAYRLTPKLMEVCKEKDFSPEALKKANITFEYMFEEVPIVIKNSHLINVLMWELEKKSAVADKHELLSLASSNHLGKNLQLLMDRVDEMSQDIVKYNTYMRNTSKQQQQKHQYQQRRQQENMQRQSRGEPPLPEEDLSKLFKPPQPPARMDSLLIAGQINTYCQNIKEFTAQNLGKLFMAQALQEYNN
Sequence of ATXN3 (P54252 whole entry): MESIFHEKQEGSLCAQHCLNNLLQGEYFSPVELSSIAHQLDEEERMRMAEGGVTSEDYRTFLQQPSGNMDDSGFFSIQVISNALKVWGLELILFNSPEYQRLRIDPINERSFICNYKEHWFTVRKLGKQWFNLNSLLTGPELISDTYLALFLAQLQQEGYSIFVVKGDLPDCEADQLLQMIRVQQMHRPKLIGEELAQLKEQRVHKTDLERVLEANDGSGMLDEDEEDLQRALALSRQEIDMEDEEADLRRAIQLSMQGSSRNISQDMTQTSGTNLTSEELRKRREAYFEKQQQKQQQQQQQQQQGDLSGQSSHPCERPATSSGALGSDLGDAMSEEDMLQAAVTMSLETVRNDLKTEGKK
Sequence of EIF3F (O00303 whole entry): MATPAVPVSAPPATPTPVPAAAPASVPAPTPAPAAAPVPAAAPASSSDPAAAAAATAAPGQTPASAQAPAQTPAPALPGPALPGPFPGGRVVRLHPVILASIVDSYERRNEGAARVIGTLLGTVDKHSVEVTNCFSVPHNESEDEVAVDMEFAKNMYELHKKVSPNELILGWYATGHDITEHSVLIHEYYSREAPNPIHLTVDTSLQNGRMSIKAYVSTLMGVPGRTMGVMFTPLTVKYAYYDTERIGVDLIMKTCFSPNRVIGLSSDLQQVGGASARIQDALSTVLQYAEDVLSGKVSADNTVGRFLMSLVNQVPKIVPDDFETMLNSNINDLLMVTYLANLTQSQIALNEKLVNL

O=C(CCl)NC1CCC(C(F)(F)F)CC1 (centres undefined)
inactive: ALG13 0.187 | ATXN3 -0.373 | EIF3F -0.798 | EIF3H -0.225 | FAM105A -0.0674 | OTUB1 0.207 | OTUD4 -0.576 | OTUD5 -0.288
active: BAP1 -1.11
